We go through two compounds from PubChem BioAssay AID2284105 (EPA ToxCast).

Records with an inconclusive call do not appear. The source made the active and inactive calls. The calls were made as follows: active = hit-call score of the fitted dose curve at least 0.9, where 1 is the maximum; inconclusive = response in the unintended direction; inactive = score below 0.9.

human Monoamine Oxidase A (MAO-A), MAOA (gene 4128), sequence (P21397 whole entry, looked up): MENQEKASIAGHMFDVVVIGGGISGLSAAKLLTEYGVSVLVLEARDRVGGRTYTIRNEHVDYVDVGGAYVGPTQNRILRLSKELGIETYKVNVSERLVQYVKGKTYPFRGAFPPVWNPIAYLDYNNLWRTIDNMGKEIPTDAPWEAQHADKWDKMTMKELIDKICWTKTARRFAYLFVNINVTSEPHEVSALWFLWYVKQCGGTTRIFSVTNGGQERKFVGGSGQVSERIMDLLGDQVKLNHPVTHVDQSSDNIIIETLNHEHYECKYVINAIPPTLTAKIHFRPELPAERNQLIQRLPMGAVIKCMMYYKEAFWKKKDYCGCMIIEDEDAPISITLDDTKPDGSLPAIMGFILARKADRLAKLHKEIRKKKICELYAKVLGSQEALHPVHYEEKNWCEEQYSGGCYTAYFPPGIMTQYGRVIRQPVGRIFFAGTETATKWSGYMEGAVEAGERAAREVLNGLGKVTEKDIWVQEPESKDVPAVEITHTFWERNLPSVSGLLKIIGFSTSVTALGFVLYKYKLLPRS

This test has as its target human Monoamine Oxidase A (MAO-A), MAOA (gene 4128) (UniProt P21397). Kind of test: ERF_FR_ENZ_hMAOA: Eurofins (ERF) Enzymatic LeadHunter Assay for human Monoamine Oxidase A (MAO-A). As for the experimental part: ERF_FR_ENZ_hMAOA is a biochemical, single-readout assay that uses extracted gene-proteins in a cell-free assay. Measurements were taken 0.33 hour after chemical dosing in a 96-well plate. See Monoamine Oxidase A (MAO-A) Human Enzymatic Assay, Cerep.ERF_FR_ENZ_hMAOA is an assay component calculated from the ERF_FR_ENZ_hMAOA assay. It is designed to measure enzyme activity using a type of enzyme reporter as detected by fluorescence intensity with spectrophotometry technology.Data from the assay component ERF_FR_ENZ_hMAOA was analyzed at the assay endpoint, ERF_FR_ENZ_hMAOA, in the positive analysis fitting direction relative to DMSO as the negative control and baseline of activity. Using a type of enzyme reporter, loss-of-signal activity can be used to understand changes in enzymatic activity as they relate to gene MAOA. To generalize the intended target to other relatable targets, this assay endpoint is annotated to the […] intended target family, where the subfamily is monoamine oxidase.
Human cells are incubated for 45 minutes at room temprature with Kynuramine, diHCl at 350 uM as sunstrate. Test Sample Requirements: Minimum for 1) Screen: 60 ul of 10 mM stock -OR- 1 mg (pre-weighed) for 10 uM final testing. 2) Dose Response: 90 ul of 10 mM stock -OR- 1 mg (pre-weighed) for a top concentration at 10 uM.
For the compound `COc1cc(CCC(=O)CC(=O)CCc2ccc(O)c(OC)c2)ccc1O`, the call was inactive.
On to `COc1cc(/C=C/C(=O)CC(=O)/C=C/c2ccc(O)c(OC)c2)ccc1O`, for which the compound was called inactive.
